Results: PubChem BioAssay (EPA / NIEHS)
Several values for one entry are separate records, joined by “and”; a condition that tells them apart may be missing. Equal entries are not always repeated. Some compounds were tested as several samples or in several runs, with calls that do not always agree. Activity calls are given as the source filed them. How the source made its calls: active means hit-call score of the fitted dose curve at least 0.9, where 1 is the maximum; inactive means score below 0.9.

Columns and labels:
[1] = molecular target: Bile acid receptor (Homo sapiens) (UniProt Q96RI1); assay: ATG_IR1_CIS: Attagene CIS-FACTORIAL HepG2 Assay for human Nuclear Receptor Subfamily 1 Group H Member 4 (NR1H4), IR1 submotif (AID 2282946); details: IR1 reporter transcription, actives raise or lower the signal
In short: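 Readout: reporter transcript levels by RT-PCR with fluorescent capillary electrophoresis, from HepG2 cells transiently transfected with multiplexed cis-regulated reporters and dosed 24 h. Gain- or loss-of-signal fitted versus DMSO negative control.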

[2] = ATG_GRE_CIS: Attagene CIS-FACTORIAL HepG2 Assay for human Glucocorticoid Response Elements (GRE) (AID 2282947); details: HepG2 GRE cis-reporter, Attagene multiplex mRNA; actives raise or lower the signal
In short: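 HepG2, transient cis-reporter transfection, 24 h. Reporter mRNA: RT-PCR then CE, fluorescence. Fit both directions vs DMSO.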

[3] = ATG_ISRE_CIS: Attagene CIS-FACTORIAL HepG2 Assay for human Interferon Regulatory Factor 1 (IRF1) binding to an Interferon-Stimulated Response Element (ISRE) (AID 2282948); details: HepG2 ISRE cis-reporter (Attagene), mRNA transcription readout; actives raise or lower the signal
In short: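 Read-out: fluorescent RT-PCR products resolved by capillary electrophoresis, reporting endogenous transcription factor activity via ISRE-driven reporter mRNA in transfected HepG2 cells dosed for 24 h; gain or loss fitted relative to DMSO.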

[4] = ATG_M_32_CIS: Attagene CIS-FACTORIAL HepG2 Assay for M32 Transcription Factor (Internal Marker) (AID 2282949); details: HepG2 Attagene cis-factorial M32 reporter, mRNA; actives raise or lower the signal;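 further: background control marker of the multiplexed CIS panel rather than a real target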
In short: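 Using DMSO as baseline, bidirectional curve fits were applied to reporter mRNA signals. These came from transiently transfected HepG2 cells exposed for 24 h, with RNA analysed by RT-PCR, FAM primer extension, HpaI digestion and CE.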

[5] = ATG_M_06_CIS: Attagene CIS-FACTORIAL HepG2 Assay for M06 Transcription Factor (Internal Marker) (AID 2282950); details: HepG2 Attagene CIS-FACTORIAL M06 internal marker reporter; actives raise or lower the signal
In short: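 HepG2 liver cells, 24 h exposure. Reporter transcripts from transfected cis-element constructs quantified by RT-PCR/capillary electrophoresis fluorescence. Bidirectional curve fit against DMSO.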

[6] = molecular target: Hepatocyte nuclear factor 6 (Homo sapiens) (UniProt Q9UBC0); assay: ATG_HNF6_CIS: Attagene CIS-FACTORIAL HepG2 Assay for human Hepatocyte Nuclear Factor 6 (HNF6) (AID 2282952); details: HepG2 Attagene cis-factorial HNF6 reporter transcription; actives raise or lower the signal
In short: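 First, HepG2 cells were transfected with the multiplexed cis reporter library and dosed with chemical for 24 h. Next, RNA was reverse-transcribed, PCR-amplified and fluorescently labelled. Finally, HpaI-digested fragments were read by capillary electrophoresis.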

[7] = molecular target: Heat shock factor protein 1 (Homo sapiens) (UniProt Q00613); assay: ATG_HSE_CIS: Attagene CIS-FACTORIAL HepG2 Assay for human Heat Shock Transcription Factor 1 (HSE) (AID 2282953); details: HepG2 HSE cis-reporter, Attagene RNA transcription; actives raise or lower the signal
In short: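 Endogenous transcription factor activity captured via cis-promoter reporter units transfected into HepG2; treatment lasted 24 h. Fluorescence intensity of reporter fragments analysed with bidirectional curve fitting, DMSO baseline.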

[8] = ATG_MRE_CIS: Attagene CIS-FACTORIAL HepG2 Assay for human Metal Responsive Element (MRE) (AID 2282954); details: HepG2 MRE cis-reporter transcription, Attagene multiplex; actives raise or lower the signal
In short: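 Readout: capillary electrophoresis of 6-FAM-labelled, HpaI-digested RT-PCR reporter products. System: HepG2 cells carrying transient multiplexed cis reporters, dosed 24 h. Analysis: bidirectional fit, DMSO baseline.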

[9] = ATG_PBREM_CIS: Attagene CIS-FACTORIAL HepG2 Assay for human Phenobarbital-responsive Enhancer Module (PBREM) (AID 2282955); details: HepG2 PBREM cis-reporter, Attagene multiplexed transcription; actives raise or lower the signal
In short: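 After a 24 h incubation with test chemical, transfected HepG2 cells yield total RNA; reporter-specific RT-PCR products are fluorescently labelled, HpaI-digested and resolved by capillary electrophoresis against ROX size standards.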

[10] = molecular target: Paired box protein Pax-6 (Homo sapiens) (UniProt P26367); assay: ATG_Pax6_CIS: Attagene CIS-FACTORIAL HepG2 Assay for human Paired Box 6 (PAX6) (AID 2282956); details: HepG2 CIS-FACTORIAL PAX6 reporter transcription, RNA readout; actives raise or lower the signal
In short: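 Readout: reporter transcript fluorescence after RT-PCR and capillary electrophoresis. Cells: HepG2, transiently transfected with cis-regulated MRTUs. Exposure 24 h. Gain or loss of signal fitted bidirectionally relative to DMSO.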

[11] = ATG_PXRE_CIS: Attagene CIS-FACTORIAL HepG2 Assay for human Pregnane X Receptor Element (PXRE) (AID 2282957); details: HepG2 Attagene CIS-FACTORIAL PXRE reporter, mRNA; actives raise or lower the signal
In short: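 After a 24 h chemical incubation, total RNA from transfected HepG2 cells was reverse-transcribed and reporter cDNA amplified, FAM-labeled, HpaI-digested and sized by capillary electrophoresis. DMSO served as baseline for bidirectional curve fitting.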

[12] = ATG_PPRE_CIS: Attagene CIS-FACTORIAL HepG2 Assay for human Peroxisome Proliferator-activated Response Element (PPRE) (AID 2282958); details: HepG2 PPRE cis-element reporter, Attagene transcription factor profiling; actives raise or lower the signal
In short: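 Multiplexed reporter transcription units under cis-regulatory promoters were transfected into HepG2 cells to capture endogenous factor activity. A 24 h incubation preceded RNA isolation and fluorescent RT-PCR fragment analysis.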

[13] = ATG_RORE_CIS: Attagene CIS-FACTORIAL HepG2 Assay for human RAR-related Orphan Receptor Element (RORE) (AID 2282959); details: HepG2 Attagene cis-factorial RORE reporter, mRNA; actives raise or lower the signal
In short: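 Fluorescence intensity of reporter-specific cDNA fragments, separated by capillary electrophoresis, gives the signal. Source: HepG2 liver cells transiently transfected with cis-element reporters and exposed 24 h; DMSO-normalized bidirectional fit.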

[14] = ATG_Sox_CIS: Attagene CIS-FACTORIAL HepG2 Assay for human SRY-box transcription factor (SOX) (AID 2282960); details: HepG2 Attagene cis-factorial SOX reporter, mRNA; actives raise or lower the signal
In short: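 After 24 h of chemical treatment, transfected HepG2 reporter cells are lysed for total RNA. Transcript levels come from RT-PCR with labelled primer extension and capillary electrophoresis, analysed bidirectionally versus DMSO.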

[15] = molecular target: Transcription factor Sp1 (Homo sapiens) (UniProt P08047); assay: ATG_Sp1_CIS: Attagene CIS-FACTORIAL HepG2 Assay for human Specificity Protein 1 (Sp1) (AID 2282961); details: HepG2 Sp1 cis-reporter transcription, actives raise or lower the signal
In short: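 Sp1-driven reporter mRNA, read as capillary electrophoresis fluorescence after RT-PCR, in transiently transfected HepG2 cells dosed for 24 h; signal change in either direction relative to DMSO.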

[16] = ATG_SREBP_CIS: Attagene CIS-FACTORIAL HepG2 Assay for human Sterol Regulatory Element Binding (SREBP) (AID 2282962); details: HepG2 Attagene cis-factorial SREBP reporter, mRNA; actives raise or lower the signal
In short: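 Readout: fluorescent reporter-transcript peaks resolved by capillary electrophoresis after RT-PCR. Cells were human HepG2 carrying transfected cis-promoter reporter constructs, dosed for 24 h. Gain or loss of signal was fitted against DMSO controls.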

[17] = molecular target: Signal transducer and activator of transcription 3 (Homo sapiens) (UniProt P40763); assay: ATG_STAT3_CIS: Attagene CIS-FACTORIAL HepG2 Assay for human Signal Transducer and Activator of Transcription 3 (STAT3) (AID 2282963); details: HepG2, Attagene cis-factorial STAT3 reporter transcription; actives raise or lower the signal
In short: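 Uses human liver HepG2 transiently carrying cis-regulated reporter transcription units. Following 24 h dosing, reporter mRNA induction was detected by RT-PCR and capillary electrophoresis, analysed bidirectionally versus DMSO.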

[18] = ATG_TA_CIS: Attagene CIS-FACTORIAL HepG2 Assay for human TA Basal Promoter (AID 2282964); details: HepG2 Attagene CIS-factorial TA basal promoter reporter; actives raise or lower the signal
In short: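 Fluorescence from labelled RT-PCR reporter fragments, separated by capillary electrophoresis, gives the signal. Cells: HepG2 transiently carrying multiple reporter units, 24 h chemical dosing. Gain or loss relative to DMSO.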

[19] = ATG_TCF_b_cat_CIS: Attagene CIS-FACTORIAL HepG2 Assay for human T-Cell-Factor with beta-catenin (TCF/b-cat) (AID 2282965); details: HepG2 TCF/beta-catenin cis-reporter transcription, actives raise or lower the signal
In short: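 Using capillary electrophoresis as the read-out, labelled reporter cDNA fragments from transiently transfected HepG2 were sized and quantified. Exposure lasted 24 hours; activity in either direction was referenced to DMSO.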

[20] = molecular target: Hypoxia-inducible factor 1-alpha (Homo sapiens) (UniProt Q16665); assay: ATG_HIF1a_CIS: Attagene CIS-FACTORIAL HepG2 Assay for human Hypoxia Inducible Factor 1 (HIF1A) (AID 2282951); details: HepG2 Attagene cis-factorial HIF1a reporter transcription; actives raise or lower the signal
In short: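 In this multiplexed cell assay, HepG2 cells bearing transfected cis reporters are dosed for 24 h and reporter mRNA is read by RT-PCR plus capillary electrophoresis; signal increases and decreases are both scored against DMSO.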

Sequence of Hypoxia-inducible factor 1-alpha (Homo sapiens) (Q16665 whole entry, looked up): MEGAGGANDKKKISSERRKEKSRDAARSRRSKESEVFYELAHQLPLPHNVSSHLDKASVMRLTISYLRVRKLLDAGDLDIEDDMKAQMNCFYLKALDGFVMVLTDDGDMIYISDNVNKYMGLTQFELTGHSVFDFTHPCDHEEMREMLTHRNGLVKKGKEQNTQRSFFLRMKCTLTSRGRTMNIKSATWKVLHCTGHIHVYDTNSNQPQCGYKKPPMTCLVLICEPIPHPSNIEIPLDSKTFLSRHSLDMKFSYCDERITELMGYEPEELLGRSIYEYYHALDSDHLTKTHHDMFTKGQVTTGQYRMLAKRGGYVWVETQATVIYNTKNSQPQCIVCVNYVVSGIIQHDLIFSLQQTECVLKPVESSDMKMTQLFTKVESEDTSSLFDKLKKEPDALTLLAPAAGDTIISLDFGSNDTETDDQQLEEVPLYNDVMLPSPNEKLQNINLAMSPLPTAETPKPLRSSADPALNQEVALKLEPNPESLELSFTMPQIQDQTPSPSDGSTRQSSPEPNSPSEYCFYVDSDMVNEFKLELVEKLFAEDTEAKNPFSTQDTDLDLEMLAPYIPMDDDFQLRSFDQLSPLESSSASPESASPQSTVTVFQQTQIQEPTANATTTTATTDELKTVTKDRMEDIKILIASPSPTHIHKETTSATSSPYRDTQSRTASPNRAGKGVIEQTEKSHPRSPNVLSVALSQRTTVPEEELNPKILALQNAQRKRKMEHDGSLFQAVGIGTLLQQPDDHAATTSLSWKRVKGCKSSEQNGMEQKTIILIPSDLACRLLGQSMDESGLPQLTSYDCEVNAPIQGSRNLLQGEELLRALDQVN
Sequence of Signal transducer and activator of transcription 3 (Homo sapiens) (P40763 whole entry, looked up): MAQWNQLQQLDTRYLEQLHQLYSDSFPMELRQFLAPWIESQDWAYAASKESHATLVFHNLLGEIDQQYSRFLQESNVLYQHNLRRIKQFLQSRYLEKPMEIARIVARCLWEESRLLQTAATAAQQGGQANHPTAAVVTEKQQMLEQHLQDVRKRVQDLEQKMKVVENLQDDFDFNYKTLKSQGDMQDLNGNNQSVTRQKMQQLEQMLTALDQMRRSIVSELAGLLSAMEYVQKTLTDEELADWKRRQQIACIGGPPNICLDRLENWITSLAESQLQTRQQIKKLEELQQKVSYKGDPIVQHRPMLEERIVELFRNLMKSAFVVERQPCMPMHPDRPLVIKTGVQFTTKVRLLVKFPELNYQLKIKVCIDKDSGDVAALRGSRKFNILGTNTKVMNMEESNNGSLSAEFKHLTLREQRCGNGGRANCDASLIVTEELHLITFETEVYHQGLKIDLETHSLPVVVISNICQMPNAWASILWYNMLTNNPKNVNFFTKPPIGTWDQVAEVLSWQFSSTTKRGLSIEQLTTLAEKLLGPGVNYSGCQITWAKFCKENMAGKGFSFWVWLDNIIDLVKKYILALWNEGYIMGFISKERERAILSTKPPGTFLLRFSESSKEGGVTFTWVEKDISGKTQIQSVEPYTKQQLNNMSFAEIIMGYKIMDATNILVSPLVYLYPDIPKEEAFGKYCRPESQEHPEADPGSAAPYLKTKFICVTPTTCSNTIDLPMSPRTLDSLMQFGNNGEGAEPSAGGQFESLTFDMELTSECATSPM
Sequence of Paired box protein Pax-6 (Homo sapiens) (P26367 whole entry, looked up): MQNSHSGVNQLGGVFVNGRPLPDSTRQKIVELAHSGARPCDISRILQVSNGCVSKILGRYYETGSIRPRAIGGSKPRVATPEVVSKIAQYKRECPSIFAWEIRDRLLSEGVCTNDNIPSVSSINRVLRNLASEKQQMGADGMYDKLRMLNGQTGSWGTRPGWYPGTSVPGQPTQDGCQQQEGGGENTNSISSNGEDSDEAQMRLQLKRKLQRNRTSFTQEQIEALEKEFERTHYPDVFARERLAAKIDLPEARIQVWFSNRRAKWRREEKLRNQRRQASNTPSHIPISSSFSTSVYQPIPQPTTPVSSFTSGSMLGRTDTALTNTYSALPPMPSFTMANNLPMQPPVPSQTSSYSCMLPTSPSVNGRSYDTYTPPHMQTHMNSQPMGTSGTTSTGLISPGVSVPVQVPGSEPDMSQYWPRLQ
Sequence of Transcription factor Sp1 (Homo sapiens) (P08047 whole entry, looked up): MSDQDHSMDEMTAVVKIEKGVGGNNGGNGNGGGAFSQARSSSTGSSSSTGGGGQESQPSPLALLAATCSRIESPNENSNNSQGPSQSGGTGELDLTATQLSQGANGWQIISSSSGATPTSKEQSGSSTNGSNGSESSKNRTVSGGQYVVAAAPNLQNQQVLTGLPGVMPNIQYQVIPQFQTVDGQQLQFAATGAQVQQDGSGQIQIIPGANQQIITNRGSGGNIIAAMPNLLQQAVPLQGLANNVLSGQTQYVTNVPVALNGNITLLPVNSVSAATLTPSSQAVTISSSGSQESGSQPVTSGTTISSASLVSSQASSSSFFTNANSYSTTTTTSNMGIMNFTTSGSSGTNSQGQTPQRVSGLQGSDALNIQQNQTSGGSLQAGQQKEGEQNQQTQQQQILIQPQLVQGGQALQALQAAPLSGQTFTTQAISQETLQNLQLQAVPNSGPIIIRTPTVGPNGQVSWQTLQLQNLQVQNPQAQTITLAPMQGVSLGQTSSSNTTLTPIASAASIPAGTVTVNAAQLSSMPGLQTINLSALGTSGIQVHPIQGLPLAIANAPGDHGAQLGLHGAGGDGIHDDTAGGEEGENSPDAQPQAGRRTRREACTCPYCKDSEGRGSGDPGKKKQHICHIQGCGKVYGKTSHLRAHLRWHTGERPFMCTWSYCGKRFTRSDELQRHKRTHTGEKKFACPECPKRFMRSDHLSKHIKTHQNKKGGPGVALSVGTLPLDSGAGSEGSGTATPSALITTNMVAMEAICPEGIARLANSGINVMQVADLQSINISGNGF
Sequence of Bile acid receptor (Homo sapiens) (Q96RI1 whole entry, looked up): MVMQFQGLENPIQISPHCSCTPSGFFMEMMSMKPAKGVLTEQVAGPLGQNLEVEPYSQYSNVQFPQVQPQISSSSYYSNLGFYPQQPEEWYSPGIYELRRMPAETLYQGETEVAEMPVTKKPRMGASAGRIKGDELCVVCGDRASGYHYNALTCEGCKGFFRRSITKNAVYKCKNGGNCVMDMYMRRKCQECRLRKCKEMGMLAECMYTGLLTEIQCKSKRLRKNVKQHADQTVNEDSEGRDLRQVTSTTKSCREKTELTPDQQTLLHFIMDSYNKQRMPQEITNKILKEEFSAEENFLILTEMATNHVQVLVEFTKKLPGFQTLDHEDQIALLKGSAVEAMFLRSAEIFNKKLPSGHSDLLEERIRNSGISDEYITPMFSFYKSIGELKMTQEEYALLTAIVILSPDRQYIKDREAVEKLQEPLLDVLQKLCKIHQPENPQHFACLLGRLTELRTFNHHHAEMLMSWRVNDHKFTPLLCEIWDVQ
Sequence of Heat shock factor protein 1 (Homo sapiens) (Q00613 whole entry, looked up, the tested form may be a part): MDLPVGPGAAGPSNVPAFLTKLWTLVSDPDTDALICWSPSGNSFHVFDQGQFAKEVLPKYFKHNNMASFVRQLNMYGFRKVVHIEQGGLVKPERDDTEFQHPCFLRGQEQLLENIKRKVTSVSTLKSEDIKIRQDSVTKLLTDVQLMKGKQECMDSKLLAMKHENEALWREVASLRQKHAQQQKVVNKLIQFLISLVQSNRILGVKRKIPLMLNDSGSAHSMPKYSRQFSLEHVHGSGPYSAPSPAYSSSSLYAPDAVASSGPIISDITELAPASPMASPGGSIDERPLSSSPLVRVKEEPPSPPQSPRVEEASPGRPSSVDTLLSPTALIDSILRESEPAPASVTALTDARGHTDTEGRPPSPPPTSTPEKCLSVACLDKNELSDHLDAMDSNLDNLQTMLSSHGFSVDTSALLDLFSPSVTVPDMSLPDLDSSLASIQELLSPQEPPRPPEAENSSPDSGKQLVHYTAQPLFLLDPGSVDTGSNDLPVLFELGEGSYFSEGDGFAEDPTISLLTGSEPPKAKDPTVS
Sequence of Hepatocyte nuclear factor 6 (Homo sapiens) (Q9UBC0 whole entry, looked up, the tested form may be a part): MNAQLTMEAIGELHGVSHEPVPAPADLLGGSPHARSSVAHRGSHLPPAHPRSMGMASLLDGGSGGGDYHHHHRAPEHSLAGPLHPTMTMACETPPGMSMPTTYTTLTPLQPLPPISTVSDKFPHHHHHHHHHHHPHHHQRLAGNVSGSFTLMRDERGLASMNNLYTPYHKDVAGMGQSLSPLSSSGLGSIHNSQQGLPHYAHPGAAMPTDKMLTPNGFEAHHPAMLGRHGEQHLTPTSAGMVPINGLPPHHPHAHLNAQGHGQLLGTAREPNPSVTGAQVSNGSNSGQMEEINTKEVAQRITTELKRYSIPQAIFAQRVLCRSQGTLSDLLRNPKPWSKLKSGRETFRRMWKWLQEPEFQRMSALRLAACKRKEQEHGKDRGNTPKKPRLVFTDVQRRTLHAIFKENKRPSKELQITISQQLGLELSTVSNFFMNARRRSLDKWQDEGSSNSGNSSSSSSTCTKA

CCCCOC(=O)c1ccc(O)cc1
outcome [1]: inactive
outcome [2]: inactive
AC50 [3]: 148 µM (active) and 151 µM (active)
outcome [3]: inactive
outcome [4]: inactive
outcome [5]: inactive
outcome [6]: inactive
AC50 [7]: 148 µM (active)
outcome [7]: inactive
AC50 [8]: 143 µM (active) and 129 µM (active)
outcome [8]: inactive
AC50 [9]: 58.9 µM (active)
outcome [9]: inactive
AC50 [10]: 81.5 µM (active)
outcome [10]: inactive
AC50 [11]: 27 µM (active) and 24.1 µM (active)
outcome [11]: inactive
AC50 [12]: 63.3 µM (active) and 65.9 µM (active) and 24.9 µM (active)
outcome [12]: inactive
AC50 [13]: 65 µM (active)
outcome [13]: inactive
AC50 [14]: 100 µM (active)
outcome [14]: inactive
outcome [15]: inactive
AC50 [16]: 19.8 µM (active)
outcome [16]: inactive
outcome [17]: inactive
AC50 [18]: 79 µM (active)
outcome [18]: inactive
AC50 [19]: 100 µM (active)
outcome [19]: inactive

c1ccc(C[n+]2cccc3ccccc32)cc1
outcome [1]: inactive
outcome [2]: inactive
outcome [3]: inactive
outcome [4]: inactive
outcome [5]: inactive
outcome [20]: inactive
outcome [6]: inactive
outcome [7]: inactive
outcome [8]: inactive
outcome [9]: inactive
outcome [10]: inactive
outcome [11]: inactive
outcome [12]: inactive
outcome [13]: inactive
outcome [14]: inactive
outcome [15]: inactive
outcome [16]: inactive
outcome [17]: inactive
outcome [18]: inactive
outcome [19]: inactive

CCCCCCCCCCCC[N+](C)(C)C
outcome [1]: inactive
outcome [2]: inactive
AC50 [3]: 16.6 µM (active) and 15.3 µM (active)
outcome [4]: inactive
outcome [5]: inactive
outcome [20]: inactive
outcome [6]: inactive
outcome [7]: inactive
AC50 [8]: 33.4 µM (active)
outcome [8]: inactive
outcome [9]: inactive
outcome [10]: inactive
AC50 [11]: 1.26 µM (active)
outcome [11]: inactive
outcome [12]: inactive
outcome [13]: inactive
outcome [14]: inactive
outcome [15]: inactive
AC50 [16]: 26.1 µM (active) and 25.6 µM (active)
outcome [17]: inactive
outcome [18]: inactive
outcome [19]: inactive

Cc1cc(F)ccc1-c1cc(N2CC[C@@H](O)[C@H]2CO)ncc1N(C)C(=O)C(C)(C)c1cc(C(F)(F)F)cc(C(F)(F)F)c1
outcome [1]: inactive
outcome [2]: inactive
outcome [3]: inactive
outcome [4]: inactive
outcome [5]: inactive
outcome [20]: inactive
outcome [6]: inactive
outcome [7]: inactive
outcome [8]: inactive
outcome [9]: inactive
outcome [10]: inactive
AC50 [11]: 0.35 µM (active)
outcome [12]: inactive
outcome [13]: inactive
outcome [14]: inactive
outcome [16]: inactive
outcome [17]: inactive
outcome [18]: inactive
outcome [19]: inactive

CC(C)(C)c1csc(-c2cc3cc(OCc4ccccc4CC(=O)O)ccc3o2)n1
outcome [1]: inactive
outcome [2]: inactive
AC50 [3]: 33.4 µM (active)
outcome [4]: inactive
outcome [5]: inactive
outcome [20]: inactive
outcome [6]: inactive
AC50 [7]: 62.7 µM (active)
AC50 [8]: 43.8 µM (active)
outcome [9]: inactive
AC50 [10]: 7.32 µM (active)
outcome [11]: inactive
AC50 [12]: 33.4 µM (active)
outcome [14]: inactive
AC50 [16]: 6.91 µM (active)
outcome [17]: inactive
AC50 [18]: 6.62 µM (active)
outcome [19]: inactive
